# In PubChem BioAssay (NCI):
# Compounds without any hit were thinned out: in the full panel of roughly 83,000, 20% have a hit.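 Single-concentration screen, 48 h exposure, 96-well plates. Endpoint: percent growth. Below 10 = active.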 Values without a mark were called inactive. Activity calls are given as the source filed them.
# Tested on: HL-60(TB) leukemia
# Assay: NCI-60 one-dose screen, 48 h (100 = growth as untreated, 0 = no growth, -100 = all killed)
# Settings: 10 µM unless noted
row,Structure (SMILES),growth
1,COC(=O)c1cc(-c2ccc(OC)c(OC)c2)[nH]c1N/N=C/c1c(Cl)cccc1Cl,3.48% (active)
2,O=[N+]([O-])c1ccc2c(c1)S(=O)c1cc([N+](=O)[O-])ccc1N2,109%
3,O=C1/C(=N/O)CCc2ccccc21,59.1%
4,COc1ccc(-c2cc(-c3ccccc3)nc(SCCCC(=O)NO)n2)cc1,-31.2% (active)
5,Nc1c(Br)cc2c(c1Br)Cc1cc([N+](=O)[O-])ccc1-2,69.6%
6,COc1cccc(-c2nn(-c3ccccc3)cc2-c2ccnc(NCCCNS(=O)(=O)c3cccc(F)c3)c2)c1,9.51% (active)
7,COc1cc2cc(Oc3ccc(NC(=O)Nc4cccc(C(F)(F)F)c4)cc3)c(C)nc2cc1OC,-24.8% (active)
8,Cc1nn(-c2ccc(Cl)cc2)c(=O)n1CCOc1ccccc1Cl,106%
9,CC(=O)OCC1OC(OC2=C(CC=C(Cl)Cl)C(=O)c3ccccc3C2=O)C(OC(C)=O)C(OC(C)=O)C1OC(C)=O (stereo not given),0.376% (active)
10,O=C(Oc1cccc2ccccc12)c1ccccc1C(=O)c1ccccc1,-8.79% (active)
11,COc1cc(NC(=O)c2cc3ccccc3nc2Nc2ccc(F)cc2)cc(OC)c1OC,47.2%
12,C=C1C(=O)O[C@H]2[C@H]1CC/C(COC(=O)NCc1ccc(Cn3c(=O)sn(CCCC)c3=O)cc1)=C\CC[C@@]1(C)O[C@@H]21,-33.2% (active)
13,CNC(=O)c1cc(Cn2nc(C)c(NC(=O)Nc3ccc(Cl)c(C(F)(F)F)c3)c2C)ccn1,103%
14,N#CCCCCCn1c2ccccc2c2c3c(c4c5ccccc5n(CCCCCC#N)c4c21)C(=O)N(O)C3=O,64.3%
15,CC(=O)c1ccc(Br)c([N+](=O)[O-])c1,122%
16,CN1CCN(CC(=O)N2c3cccc4cccc(c34)N(C(=O)CN3CCN(C)CC3)C2c2cn(-c3ccccc3)nc2-c2cccc([N+](=O)[O-])c2)CC1,-60% (active)
17,c1ccc(COc2ccc(Nc3ncnc4c3cnn4-c3ccccc3)cc2)cc1,99.8%
18,CCN1CCN(CCNc2nccc(-c3c(-c4ccc(F)c(O)c4)nc4occn34)n2)S1(=O)=O,1.1% (active)
19,CC(CN1CCN(C)CC1)CN1c2ccccc2Sc2ccc(C(F)(F)F)cc21 (stereo not given),40.4%
20,C/C(CC(=O)NNc1ccc([N+](=O)[O-])cc1)=N\Nc1ccc([N+](=O)[O-])cc1,28.8%

row,Structure (SMILES),growth
1,O=C(Oc1ccc[nH]c1=O)c1cccc(Cl)c1,87.6%
2,O=C(C1=Cc2cc3ccccc3n2Cc2cnnn21)c1ccc(F)cc1,98%
3,CC(=O)O[C@H]1CC[C@]2(C)[C@H]3CC=C4[C@@H]5CC(C)(C)CC[C@]5(C(=O)N5CCN(CCC#N)CC5)CC[C@@]4(C)[C@]3(C)CC[C@H]2C1(C)C,12.9%
4,COc1cc(OC)cc(-c2n/c(=C\c3c(O)[nH]c4ccc(Cl)cc34)cc3c2=Nc2ccccc2-3)c1,90.2%
5,O=C1OC(Cc2ccccc2)C1c1ccccc1 (stereo not given),84.7%
6,COc1cc2c3c(n([C@H]4CCOC4)c(=O)c2cc1OC)-c1cc2c(cc1C3=O)OCO2,25%
7,Cc1ccc2oc(=O)cc(-c3sc(N4CCCCC4)nc3-c3ccccc3)c2c1,95%
8,CCCCCCCCCNCCCCCCCCC,28.6%
9,CC(=O)Cc1nsc(NC(=O)c2cc(-c3cc(Cl)ccc3Cl)oc2C)n1,94.3%
10,CCN1CCN(c2nc(NNC(=O)c3ccccc3)nc(N3CCN(C(c4ccccc4)c4ccccc4)CC3)n2)CC1,23.3%
11,O=C(Nc1ccccc1N1CCCC1=O)c1oc2ccc(F)cc2c1-c1cnn(-c2ccccc2)c1,84.8% [50 µM]
12,COc1cc2c(cc1OCCCN1CCN(C(=S)SCCC(C#N)(c3ccccc3)c3ccccc3)CC1)N=C[C@@H]1CCCN1C2=O,0.178% (active)
13,CCOC(=O)C1=NN(c2ccccc2)C(=O)/C1=C\N1C(=O)/C(=C/c2cccc(O)c2)SC1=S,93.2%
14,NNc1ncccn1,103%
15,O=C1/C(=C/c2ccccc2[N+](=O)[O-])COc2ccc(O)cc21,-8.06% (active)
16,COCCOCCOCc1n(Cc2ccc3ccccc3n2)c2ccccc2[n+]1Cc1ccc2ccccc2n1,-42.9% (active)
17,Cc1ccc2c(C(C[N+](=O)[O-])c3ccccc3)c(-c3ccccc3)[nH]c2c1 (stereo not given),-10.4% [9.5 µM] (active)
18,CC(=O)Oc1ccccc1C(=O)/C=C/c1cccc([N+](=O)[O-])c1,17.3%
19,CCN(CC)CCN1C(=O)c2c(c(C)c3c(oc4cc(OC)ccc43)c2C)C1=O,85.8%
20,O=S(=O)(NCCNc1cc(-c2cn(-c3ccccc3)nc2-c2cccc(O)c2)ccn1)c1ccccc1,33.9%
